According to PubChem BioAssay (NCI):
The panel holds about 83,000 compounds, 20% with a hit somewhere; the sample as a whole holds those more often.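 A percent growth of 40 corresponds to 60% growth inhibition; 0 means no net growth; -100 means all cells died. Active threshold: below 10.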 Values without a mark were called inactive. Activity calls are given as the source filed them.

These compounds were tested on COLO 205 colon (assay: NCI-60 one-dose screen, 48 h (100 = growth as untreated, 0 = no growth, -100 = all killed)). Details: 10 µM.

| SMILES | growth |
| --- | --- |
| CC1=C(COCCOC(=O)c2ccc(S(=O)(=O)F)cc2)C2=C(C)C3(CC3)[C@@](C)(O)C(=O)C2=C1 | -73% (active) |
| CC[C@]12C=CCN3CC[C@@]4(c5ccc(OC)cc5N(C)[C@H]4[C@@](O)(C(=O)OC)[C@@H]1OC(=O)CCCC[P+](c1ccc(OC)cc1)(c1ccc(OC)cc1)c1ccc(OC)cc1)[C@@H]32 | -64.9% (active) |
| CC1=C(CCC=NNC(N)=O)C2=C(C)C3(CC3)[C@@](C)(O)C(=O)C2=C1 | -91.4% (active) |
| CC[C@@]12CC(C(=O)OC)=C3Nc4cc5c(cc4[C@@]34CCN(C[C@H]3O[C@H]31)[C@@H]24)[C@@H]1[C@H](O5)[C@@H](O)[C@@]2(CC)CC(C(=O)OC)=C3Nc4cc(OC)ccc4[C@@]34CCN1[C@@H]24 | -59.1% (active) |
| CCOP(=O)(CC(F)(F)C(F)(F)F)OCC | -68% (active) |
| CC1=C2C(=C[C@@](C)(COP(=O)(Oc3ccccc3)Oc3ccccc3)[C@@H]2O)C(=O)[C@@](C)(O)C12CC2 | -95.8% (active) |
| CC(=O)Oc1ccccc1C(=O)NC([Se])=NC1CCCCC1 | 28.9% |
| C[C@H]1[C@H](OC(=O)CCC(=O)N(CCCc2cn(-c3ccc(CN4CCOCC4)cc3)nn2)CCNc2ccnc3cc(Cl)ccc23)O[C@@H]2OC3(C)CC[C@H]4[C@H](C)CC[C@@H]1[C@@]24OO3 | -30.1% (active) |
| O=C(/C=C/c1ccc(Cl)cc1)c1nc2ccccc2n1Cc1ccc(F)cc1 | 71.9% |
| CC1=C(CCC=O)C2=C(C)C3(CC3)[C@@](C)(O)C(=O)C2=C1 | -71.4% (active) |
| O=C(NC([Se])=NC1CCCCC1)c1ccc2c(c1)OCO2 | 28.1% |
| C[C@H]1[C@H](OC(=O)CCC(=O)N(CCCc2cn(-c3ccc(C#N)cc3)nn2)CCNc2ccnc3cc(Cl)ccc23)O[C@@H]2OC3(C)CC[C@H]4[C@H](C)CC[C@@H]1[C@@]24OO3 | 14.5% |
| C[C@H]1[C@@H](Oc2ccc(-c3cn(-c4ccnc5cc(Cl)ccc45)nn3)cc2)O[C@@H]2OC3(C)CC[C@H]4[C@H](C)CC[C@@H]1[C@@]24OO3 | -50% (active) |
| COc1ccc(/C=C/C(=O)c2nc3ccccc3n2Cc2ccc(Br)cc2)cc1 | 91.4% |
| COC(=O)CCn1c(-c2ccc(-n3cc(-c4ccc(O[C@H]5O[C@@H]6OC7(C)CC[C@H]8[C@H](C)CC[C@@H]([C@H]5C)[C@@]68OO7)cc4)nn3)cc2)nc2ccccc21 | -26.6% (active) |
| C[C@H]1[C@H](OC(=O)CCC(=O)N(CCCc2cn(-c3ccc([N+](=O)[O-])cc3)nn2)CCNc2ccnc3cc(Cl)ccc23)O[C@@H]2OC3(C)CC[C@H]4[C@H](C)CC[C@@H]1[C@@]24OO3 | 20.1% |

Each compound was assayed on DU-145 prostate in the same assay as above. Details: 10 µM.

| SMILES | growth |
| --- | --- |
| O=C(/C=C/c1ccco1)c1nc2ccccc2n1Cc1ccc(Br)cc1 | 28.1% |
| O=C(/C=C/c1ccco1)c1nc2ccccc2n1Cc1ccc(F)cc1 | 56.6% |
| COc1cc2cc(C(=O)N3C[C@@H](CCl)c4c3cc(OC(=O)N3CCN(C)[C@@H]5CSSC[C@@H]53)c3ccccc43)[nH]c2c(OC)c1OC | -4.86% (active) |
| C#CC[Se]C(=O)c1ccc2n[se]nc2c1 | 71.8% |
| O=C(/C=C/c1ccc(Cl)cc1Cl)c1nc2ccccc2n1Cc1ccc(F)cc1 | 55.4% |
| O=C(/C=C/c1ccc(Cl)cc1)c1nc2ccccc2n1Cc1ccc(Br)cc1 | 66.1% |
| CCOP(=O)(OCC)C(NC(C)=O)C(=O)SCCN (stereo not given) | 122% |
| COc1cc2cc(C(=O)N3C[C@@H](CCl)c4c3cc(OC(=O)N3CCN(C)[C@@H]5CSSC[C@H]53)c3ccccc43)[nH]c2c(OC)c1OC | 1.52% (active) |
| COc1ccc2cc([C@H](C)C(=O)[Se]CCC#N)ccc2c1 | -76.4% (active) |
| CC12OOC(C)(OO1)C2CCC(=O)OCCNc1ccnc2cc(Cl)ccc12 (stereo not given) | -53.9% (active) |
| CC(C)N=C([Se])NC(=O)c1cccs1 | -14.3% (active) |
| Cc1ccc2[nH]c(=S)n(-c3ccc(F)cc3)c(=O)c2c1 | 110% |
| CCOC(=O)C1=C(Nc2ccccc2)C(=O)OC12C(=O)Nc1ccccc12 (stereo not given) | 114% |
| CC12CCC3(CCC(=O)NCCCNc4ccnc5cc(Cl)ccc45)[C@@](C)(OO[C@]3(C)O1)O2 | 38.2% |
| CC[C@]12C=CCN3CC[C@@]4(c5ccc(OC)cc5N(C)[C@H]4[C@@](O)(C(=O)OC)[C@@H]1OC(=O)CCCC[P+](C1CCCCC1)(C1CCCCC1)C1CCCCC1)[C@@H]32 | 9.57% (active) |
| CC(=O)Oc1ccccc1C(=O)[Se]C(=NC(C)C)NC(C)C | -92.6% (active) |
| COCCOCCOCCOc1ccc(-n2cc(CCCN(CCNc3ccnc4cc(Cl)ccc34)C(=O)CCC(=O)O[C@@H]3O[C@@H]4OC5(C)CC[C@H]6[C@H](C)CC[C@@H]([C@H]3C)[C@@]46OO5)nn2)cc1 | 62% |
| C[C@H]1[C@@H](CC(=O)N[C@@H](Cc2coc3ccccc23)B(O)O)O[C@@H]2OC3(C)CC[C@H]4[C@H](C)CC[C@@H]1[C@@]24OO3 | 21.6% |
| COP(=O)(CC(F)(F)C(F)(F)F)OC | 9.69% (active) |
| CC12OOC(C)(OO1)C2CCC(=O)NCCNc1ccnc2cc(Cl)ccc12 (stereo not given) | 104% |

| SMILES | growth |
| --- | --- |
| CC[C@]12C=CCN3CC[C@@]4(c5ccc(OC)cc5N(C)[C@H]4[C@@](O)(C(=O)OC)[C@@H]1OC(=O)CCC[P+](c1ccc(C)cc1)(c1ccc(C)cc1)c1ccc(C)cc1)[C@@H]32 | -78.5% (active) |
| CC(C)N=C([Se])NC(=O)c1ccccc1 | -74.6% (active) |
| CC[C@]12C=CCN3CC[C@@]4(c5ccc(OC)cc5N(C)[C@H]4[C@@](O)(C(=O)OC)[C@@H]1OC(=O)CCC[P+](C1CCCCC1)(C1CCCCC1)C1CCCCC1)[C@@H]32 | 15.7% |
| CC1=C(COCCOC(=O)c2ccc(S(=O)(=O)F)cc2)C2=C(C)C3(CC3)[C@@](C)(O)C(=O)C2=C1 | -3.95% (active) |
| CC[C@]12C=CCN3CC[C@@]4(c5ccc(OC)cc5N(C)[C@H]4[C@@](O)(C(=O)OC)[C@@H]1OC(=O)CCCC[P+](c1ccc(OC)cc1)(c1ccc(OC)cc1)c1ccc(OC)cc1)[C@@H]32 | -58.2% (active) |
| CC1=C(CCC=NNC(N)=O)C2=C(C)C3(CC3)[C@@](C)(O)C(=O)C2=C1 | -29.2% (active) |
| CC[C@@]12CC(C(=O)OC)=C3Nc4cc5c(cc4[C@@]34CCN(C[C@H]3O[C@H]31)[C@@H]24)[C@@H]1[C@H](O5)[C@@H](O)[C@@]2(CC)CC(C(=O)OC)=C3Nc4cc(OC)ccc4[C@@]34CCN1[C@@H]24 | 50.7% |
| CCOP(=O)(CC(F)(F)C(F)(F)F)OCC | 14.9% |
| CC1=C2C(=C[C@@](C)(COP(=O)(Oc3ccccc3)Oc3ccccc3)[C@@H]2O)C(=O)[C@@](C)(O)C12CC2 | -96.3% (active) |
| CC(=O)Oc1ccccc1C(=O)NC([Se])=NC1CCCCC1 | 20% |
| C[C@H]1[C@H](OC(=O)CCC(=O)N(CCCc2cn(-c3ccc(CN4CCOCC4)cc3)nn2)CCNc2ccnc3cc(Cl)ccc23)O[C@@H]2OC3(C)CC[C@H]4[C@H](C)CC[C@@H]1[C@@]24OO3 | 49.7% |
| O=C(/C=C/c1ccc(Cl)cc1)c1nc2ccccc2n1Cc1ccc(F)cc1 | 37.6% |
| CC1=C(CCC=O)C2=C(C)C3(CC3)[C@@](C)(O)C(=O)C2=C1 | -100% (active) |
| O=C(NC([Se])=NC1CCCCC1)c1ccc2c(c1)OCO2 | 49% |
| C[C@H]1[C@H](OC(=O)CCC(=O)N(CCCc2cn(-c3ccc(C#N)cc3)nn2)CCNc2ccnc3cc(Cl)ccc23)O[C@@H]2OC3(C)CC[C@H]4[C@H](C)CC[C@@H]1[C@@]24OO3 | 69.3% |
| C[C@H]1[C@@H](Oc2ccc(-c3cn(-c4ccnc5cc(Cl)ccc45)nn3)cc2)O[C@@H]2OC3(C)CC[C@H]4[C@H](C)CC[C@@H]1[C@@]24OO3 | 51.6% |
| COc1ccc(/C=C/C(=O)c2nc3ccccc3n2Cc2ccc(Br)cc2)cc1 | 61.9% |
| COC(=O)CCn1c(-c2ccc(-n3cc(-c4ccc(O[C@H]5O[C@@H]6OC7(C)CC[C@H]8[C@H](C)CC[C@@H]([C@H]5C)[C@@]68OO7)cc4)nn3)cc2)nc2ccccc21 | 34% |
| C[C@H]1[C@H](OC(=O)CCC(=O)N(CCCc2cn(-c3ccc([N+](=O)[O-])cc3)nn2)CCNc2ccnc3cc(Cl)ccc23)O[C@@H]2OC3(C)CC[C@H]4[C@H](C)CC[C@@H]1[C@@]24OO3 | 53.8% |
